Assay results: the supplement of paper PMC6522484
± gives the standard deviation of the averaged measurements.

Tests used:
DLD1 [1] = assay: cell viability (CellTiter-Glo) relative to plate median (fraction of plate median); higher = more viable cells; conditions: 10 µM, treatment time 24 h
Procedure, shortened: (§1)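 Each value averages two independent replicates in which the well signal was normalised to the plate median (webcellHTS2, additive, without log transformation). The signal was firefly luciferase or CellTiterGlo luminescence, read on parallel plates with a Tecan F500. The cells were colorectal cancer lines with stable lentiviral TCF/Wnt firefly luciferase reporters in 384-well plates, dosed 24 h after seeding with kinase inhibitor library compounds at a final 10 µM for 24 h.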

HCT116 [2] = assay: as above; conditions: 10 µM; treatment time 24 h; reporter: TCF4/Wnt
Procedure, shortened: as §1

SW480 [3] = assay: as above; conditions: 10 µM; treatment time 24 h; reporter: 7TFP
Procedure, shortened: as §1

DLD1 [4] = assay: TCF/Wnt firefly luciferase reporter signal relative to plate median (fraction of plate median); higher = higher Wnt reporter signal; conditions: 10 µM, treatment time 24 h
Procedure, shortened: as §1

HCT116 [5] = assay: as above; conditions: 10 µM; treatment time 24 h; reporter: TCF4/Wnt
Procedure, shortened: as §1

SW480 [6] = assay: as above; conditions: 10 µM; treatment time 24 h; reporter: 7TFP
Procedure, shortened: as §1

SMILES | cell viability (DLD1 [1]; reporter: 7TFP) | cell viability (DLD1 [1]; reporter: TCF4/Wnt) | cell viability (HCT116 [2]) | cell viability (SW480 [3]) | TCF/Wnt firefly luciferase reporter signal (DLD1 [4]; reporter: 7TFP) | TCF/Wnt firefly luciferase reporter signal (DLD1 [4]; reporter: TCF4/Wnt) | TCF/Wnt firefly luciferase reporter signal (HCT116 [5]) | TCF/Wnt firefly luciferase reporter signal (SW480 [6])
CN1CCN(c2cccc(Nc3nc4c(-c5ccc(S(C)(=O)=O)cc5)cccn4n3)c2)CC1 | 0.927 ± 0.013 | 0.896 ± 0.042 | 0.871 ± 0.031 | 1.055 ± 0.0071 | 0.96 ± 0.1 | 1.03 ± 0.057 | 1.32 ± 0.7 | 1.34 ± 0.56
CCS(=O)(=O)c1cccc(-c2cc(C(=O)NC3CCN(C)CC3)c(C)c3[nH]c4ncc(C)cc4c23)c1 | 1.06 ± 0.071 | 1.1 ± 0.057 | 0.522 ± 0.23 | 0.965 ± 0.026 | 1.25 ± 0.078 | 1.215 ± 0.0071 | 0.565 ± 0.24 | 0.834 ± 0.1
O=C1NC(=O)C(=Cc2ccc(-c3ccc(F)cc3)o2)S1 (stereo in doubt) | 1.08 ± 0.11 | 1.11 ± 0.064 | 1.09 ± 0.11 | 0.937 ± 0.1 | 1.25 ± 0.021 | 1.55 ± 0.16 | 1.29 ± 0.38 | 1.1 ± 0.13
Cn1c(=O)c(F)c(Nc2ccc(I)cc2F)c2c(=O)n(C[C@@H](O)CO)cnc21 | 1.24 ± 0.05 | 1.2 | 0.9705 ± 0.0035 | 1.18 ± 0.035 | 1.66 ± 0.057 | 1.61 ± 0.62 | 1.31 ± 0.42 | 2.19 ± 0.11
COc1cccc(-c2cc(=O)c3ccccc3o2)c1N | 1.24 ± 0.085 | 1.025 ± 0.0071 | 1.19 ± 0.071 | 1 ± 0.023 | 1.71 ± 0.2 | 1.62 ± 0.53 | 1.25 ± 1 | 1.27 ± 0.65
Cc1[nH]c(/C=C2\C(=O)Nc3ccc(S(=O)(=O)Cc4c(Cl)cccc4Cl)cc32)c(C)c1C(=O)N1CCC[C@@H]1CN1CCCC1 | 0.691 ± 0.27 | 0.648 ± 0.43 | 0.826 ± 0.33 | 0.798 ± 0.34 | 0.7 ± 0.36 | 0.868 ± 0.16 | 0.7 ± 0.88 | 1.21 ± 0.028
COc1cc2c(Oc3ccc4[nH]c(C)cc4c3F)ncnc2cc1OCCCN1CCCC1 [Cediranib (AZD2171)] | 0.659 ± 0.18 | 0.769 ± 0.054 | 0.658 ± 0.02 | 0.893 ± 0.067 | 0.968 ± 0.51 | 0.801 ± 0.32 | 0.354 ± 0.15 | 0.699 ± 0.12
N#CC[C@H](C1CCCC1)n1cc(-c2ncnc3[nH]ccc23)cn1 | 1.115 ± 0.0071 | 1.13 ± 0.057 | 1.09 | 0.9755 ± 0.0021 | 1.05 ± 0.15 | 1.025 ± 0.0071 | 1.13 ± 0.042 | 1.09 ± 0.042
Cc1ccc(F)c(NC(=O)Nc2ccc(-c3cccc4[nH]nc(N)c34)cc2)c1 [Linifanib (ABT-869)] | 0.833 ± 0.063 | 0.948 ± 0.1 | 0.764 ± 0.03 | 0.883 ± 0.042 | 1.05 ± 0.086 | 1.33 ± 0.31 | 0.906 ± 0.15 | 0.872 ± 0.42
NC(=O)Nc1cc(-c2cccc(F)c2)sc1C(=O)N[C@H]1CCCNC1 | 0.645 ± 0.073 | 0.679 ± 0.04 | 0.293 ± 0.12 | 0.838 ± 0.13 | 0.667 ± 0.19 | 0.829 ± 0.15 | 0.436 ± 0.15 | 0.982 ± 0.14
CCc1cc(Nc2nccc(-c3c(-c4ccc(OC)c(C(=O)Nc5c(F)cccc5F)c4)nc4ccccn34)n2)c(OC)cc1N1CCC(N2CCN(S(C)(=O)=O)CC2)CC1 | 0.925 ± 0.059 | 0.995 ± 0.12 | 1.1 ± 0.028 | 0.974 ± 0.066 | 0.939 ± 0.035 | 0.977 ± 0.047 | 1.25 ± 0.05 | 1.24 ± 0.085
COc1cc2ncnc(Nc3cccc(Br)c3)c2cc1OC | 1.15 ± 0.15 | 1.07 ± 0.064 | 1.06 ± 0.086 | 1.03 ± 0.071 | 0.631 ± 0.37 | 0.58 ± 0.13 | 0.911 ± 0.11 | 0.838 ± 0.09
CNC(=O)Nc1ccc(-c2nc(N3CC4CCC(C3)O4)c3cnn(C4CCC5(CC4)OCCO5)c3n2)cc1 | 0.902 ± 0.088 | 0.998 ± 0.045 | 0.805 ± 0.11 | 1.16 ± 0.028 | 0.356 ± 0.076 | 0.554 ± 0.12 | 0.617 ± 0.14 | 0.876 ± 0.1
CC(=O)Nc1cccc(-n2c(=O)n(C3CC3)c(=O)c3c(Nc4ccc(I)cc4F)n(C)c(=O)c(C)c32)c1 | 1.33 ± 0.057 | 1.29 ± 0.13 | 0.9995 ± 0.00071 | 1.19 ± 0.042 | 1.09 ± 0.52 | 1.39 ± 0.54 | 1.32 ± 0.58 | 2.02 ± 0.042
COC(=O)c1ccc2c(C(=Nc3ccc(N(C)C(=O)CN4CCN(C)CC4)cc3)c3ccccc3)c(O)[nH]c2c1 [BIBF1120 (Vargatef)] | 1.21 ± 0.18 | 1.04 ± 0.014 | 1.06 ± 0.028 | 1.125 ± 0.0071 | 1.35 ± 0.035 | 1.03 ± 0.18 | 0.749 ± 0.54 | 0.895 ± 0.53
COc1ncc(-c2ccc3nccc(-c4ccnnc4)c3c2)cc1NS(=O)(=O)c1ccc(F)cc1F | 0.84 ± 0.018 | 0.944 ± 0.073 | 0.295 ± 0.026 | 1.09 ± 0.042 | 0.255 ± 0.054 | 0.238 ± 0.067 | 0.132 ± 0.021 | 0.558 ± 0.0092
COc1ccc(-c2ccc3c(N4CCOCC4)nc(N4C[C@@H](C)O[C@@H](C)C4)nc3n2)cc1CO | 0.938 ± 0.074 | 0.878 ± 0.041 | 0.842 ± 0.076 | 1.18 ± 0.021 | 0.392 ± 0.059 | 0.597 ± 0.019 | 0.432 ± 0.24 | 0.812 ± 0.29
C[C@@H](N)[C@H]1CC[C@H](C(=O)Nc2ccncc2)CC1 | 1.03 ± 0.05 | 1.03 ± 0.05 | 1.09 ± 0.021 | 1.045 ± 0.0071 | 1.22 ± 0.092 | 1.32 ± 0.057 | 1.53 ± 0.064 | 1.18 ± 0.057
COc1ccc(-c2ccc3ncc4c(c3c2)n(-c2ccc(N3CCNCC3)c(C(F)(F)F)c2)c(=O)n4C)cn1 | 0.0998 ± 0.065 | 0.116 ± 0.084 | 0.0311 ± 0.011 | 0.273 ± 0.18 | 0.0479 ± 0.0086 | 0.0791 ± 0.014 | 0.0387 ± 0.017 | 0.148 ± 0.14
CS(=O)(=O)CCNCc1ccc(-c2ccc3ncnc(Nc4ccc(OCc5cccc(F)c5)c(Cl)c4)c3c2)o1 [Lapatinib Ditosylate (Tykerb)] | 1.06 ± 0.078 | 1.02 ± 0.03 | 0.972 ± 0.04 | 0.913 ± 0.035 | 1.27 ± 0.078 | 1.1 ± 0.042 | 1.25 ± 0.18 | 1.16 ± 0.057
